Screens: PubChem, National Center for Advancing Translational Sciences (NCATS)
A selection: hits, their analogues and other compounds. The true share with any hit is near 10%.
BAZ2B block – qHTS Assay for Inhibitors of BAZ2B | Bromodomain adjacent to zinc finger domain protein 2B (Homo sapiens), Q9UIF8 | AlphaScreen BAZ2B-H3K14Ac peptide displacement | Potency, µM (doses to about 114 µM), inactives show at the top dose activity change, negative = inhibition, actives largely listed as inhibitors | actives 4.4% (n = 360,000) | AID 504333, 2011; also: % is scaled to controls: 0 for no effect and ±100 for the full control effect; nearly all actives have a fitted effect of over 60% in size
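BAZ2B 50 nM plus b-H3(5-23)K14Ac 50 nM, PBS pH 7.4/0.01% Tween-20, 30 min RT; compound added (max 110 uM), 30 min RT; streptavidin donor/Ni-chelate acceptor beads 10 ug/mL final, 20 min dark; AlphaScreen read.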
GLS inh – qHTS for Inhibitors of Glutaminase (GLS). Potency, µM (series often up to 45.5 µM), inactives show at the highest dose activity change, negative = inhibition, actives largely listed as inhibitors. GLS enzymatic activity, qHTS titration. actives 0.21% (n = 410,000). Glutaminase kidney isoform, mitochondrial (Homo sapiens), O94925. AID 624170, 2012; also: % is scaled to controls: 0 for no effect and ±100 for the full control effect
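Glutamate formation by hKGA was monitored fluorometrically using coupled glutamate oxidase, HRP and Amplex Red. Substrate was added as 1 mM L-glutamine solution; incubation was 30 min at RT after an initial read.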
G9a inh – qHTS Assay for Inhibitors of Histone Lysine Methyltransferase G9a | Histone-lysine N-methyltransferase EHMT2 (Homo sapiens), Q96KQ7 | G9a H3K9 monomethylation, AlphaScreen, 2 h | Potency, µM (top dose mostly 102 µM), without a hit: at the highest dose activity, negative = inhibition, hits mostly inhibitors | actives 8.8% (n = 350,000); also: % is scaled to controls: 0 for no effect and ±100 for the full control effect; nearly all actives have a fitted effect of over 75% in size
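Readings reflect AlphaScreen signal from monomethyl-H3K9 antibody detection. HMT at 20 nM; substrate b-H3K9 500 nM; cofactor SAM 20 uM; 2 h RT reaction; compounds tested as titrations in qHTS with 15 min preincubation.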
HP1b binding inh – HTS for Inhibitors of HP1-beta Chromodomain Interactions with Methylated Histone Tails; Chromobox protein homolog 1 (Homo sapiens), P83916; AlphaScreen HP1-beta / biotin-H3K9me3 peptide binding; Potency, µM (series often up to 114 µM), inactives show top-dose activity change, negative = inhibition, actives largely listed as inhibitors; actives 0.56% (n = 390,000); AID 540317, 2011; also: nearly all actives have a fitted effect of over 70% in size
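Compound inhibition of the preformed complex between 50 nM HP1-beta and 50 nM biotinylated H3K9me3 peptide was read by AlphaScreen. Buffer was PBS pH 7.4 with 0.01% Tween-20. Incubations ran 30 min at room temperature, with 10 ug/mL donor/acceptor beads.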
L3MBTL1 block – qHTS Assay for the Inhibitors of L3MBTL1; AlphaScreen L3MBTL1–H3K9me1 peptide binding; Potency, µM (series often up to 57.1 µM), for inactives: top-dose activity, negative = inhibition, most hits filed as inhibitors; actives 0.66% (n = 230,000); also: % is scaled to controls: 0 for no effect and ±100 for the full control effect; nearly all actives have a fitted effect of over 60% in size
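L3MBTL1 50 nM + b-AHA-H3(1-15)K9me1 75 nM, 30 min RT; compound added, 30 min RT; streptavidin donor/Ni-chelate acceptor beads 10 ug/mL each final, 30 min RT dark; AlphaScreen read.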
JMJD2A Tudor inh – qHTS Assay for Inhibitors of JMJD2A-Tudor Domain; actives 4.4% (n = 390,000); Lysine-specific demethylase 4A (Homo sapiens), O75164; AlphaScreen JMJD2A-Tudor / H3K4me3 peptide binding; Potency, µM (titrated, usually from 114 µM), without a hit: at the top dose activity change, negative = inhibition, usual class: inhibitors; AID 504339, 2011; also: % is scaled to controls: 0 for no effect and ±100 for the full control effect; nearly all actives have a fitted effect of over 50% in size
* marks the source's active call; other numbers are inactive results; ? = inconclusive; . = not tested or not shown; [ ] = remark or other dose. Calls follow the shape of the dose curve; as a rule, active = well fitted curve in the direction sought with a large enough effect; inconclusive = small, poorly fitted or top-dose-only effect, or another doubt; inactive = no such curve, though single readings can be large; an effect the other way counts as inactive or inconclusive. Potency is read from the fitted curve at half-maximal effect.

SMILES	BAZ2B block	GLS inh	G9a inh	HP1b binding inh	L3MBTL1 block	JMJD2A Tudor inh
CCS(=O)(=O)N1CCN(S(=O)(=O)c2ccc(Cl)s2)CC1	50µM*	-3%	16µM*	38%	.	-1%
O=C(CN1CCOc2ccccc21)NCc1ccc(F)cc1	-9%	19%	?	44%	-1%	-13%
CNc1ccccc1C(=O)OC	9%	0%	-13%[59 µM]	47%	.	-20%
O=[N+]([O-])c1cc(S(=O)(=O)C(F)(F)F)ccc1N1CCN(c2ccccc2)CC1	8.9µM*	-13%	20µM*	?	?	?
Nc1c(-c2nc(-c3ccccc3Cl)no2)nnn1-c1ccccc1F	1%	0%	-9%[59 µM]	24%	.	-13%
CCOc1ccc(CNC(=O)c2ccc3nc(C(C)C)oc3c2)cc1	5%	7%	1%[59 µM]	9%[57 µM]	.	-16%
CCn1c2ccccc2c2nnc(N3CCN(c4cccc(C)c4C)CC3)nc21	-13%	-3%	-14%[59 µM]	40%	.	-12%
Cc1cc(NC(=O)CSc2sc3c(O)cc(=O)[nH]c3c2C#N)ccc1Br	79µM*	12%	35µM*	7%	.	-19%
CC(C)(C)c1ccc(-c2nnc3sc(-c4ccccn4)nn23)cc1	?	-2%	32µM*	-6%	-3%	-26%
C/C(=C\C(=O)c1ccc(C)o1)Nc1ccc(C(=O)O)cc1C	?	4%	71µM*	-9%	-11%	28µM*
CC1(C)OC(=O)C2(Cc3ccccc3N3CCCC32)C(=O)O1 (stereo unspecified)	.	.	.	-4%	.	?
CC(C)CN(CCNC(=O)c1cn(C)c2ccc(S(=O)(=O)N3CCCCCC3)cc2c1=O)CC(C)C	.	0%	-26%[59 µM]	4%	.	-17%
Cc1ccc(Cl)cc1NC(c1ccc(F)cc1)c1nnc(-c2ccccc2)o1 (stereo unspecified)	-16%	3%	33%[59 µM]	6%	.	8%
CCOC(=O)c1sc2ncn(CC(=O)Nc3ccc(OCC)cc3)c(=O)c2c1C	2%	-11%	2%[59 µM]	23%	.	-16%
CCOC(=O)c1c(-c2ccc(-c3ccccc3)cc2)csc1NC(=O)CCN1CCOCC1	-32%	7%	?	-14%	-1%	?
Cc1cc(C)c2c(=O)n(CC(=O)Nc3cccc(Cl)c3C)sc2n1	?	?	0.28µM*	7.9µM*	.	2µM*
COc1ccc2c(c1)CC(NC(=O)Nc1ccc(NC(C)=O)cc1)CO2 (stereo unspecified)	0%	-1%	0%[59 µM]	30%[57 µM]	.	-13%
CCc1ccc(-n2nc(C)c3c(C)cc(=O)n(CC(=O)N4CCCc5ccccc54)c32)cc1	-11%	-2%	8%[59 µM]	37%	.	-14%
COC1=C(Nc2ccccc2)C(=O)c2ccccc2C1=O	14µM*	-15%	11µM*	35µM*	32µM*	14µM*
O=C(O)CSc1nnc(Cc2ccccc2)n1-c1ccccc1	-7%	1%	11µM*	44%	15%[11.4 µM]	-21%
CCNc1nnc(CSc2nc3ccccc3s2)s1	-4%	-6%	4.5µM*	56%	3%	-21%[57.1 µM]
COc1cc(C2C(C#N)=C(N)Oc3cc(C)oc(=O)c32)cc(OC)c1OC (stereo unspecified)	-1%	-1%	-7%	27%	6%	3%
O=C(O)Cn1c(-c2ccccn2)nc2ccccc21	3%[57.1 µM]	-2%	?	14%	-2%	50µM*
Cc1n[nH]c(=S)n(NC(=O)/C=C/C(=O)Nn2c(=S)[nH]nc(C)c2=O)c1=O	25µM*	11µM*	?	?	?	13µM*
CC(=O)Nc1ccc(/C=C/c2ccc3c([N+](=O)[O-])cccc3n2)cc1	-21%	-4%	?	19%	34%	-29%
SMILES	BAZ2B block	GLS inh	G9a inh	HP1b binding inh	L3MBTL1 block	JMJD2A Tudor inh
O=C(O)Cc1ccc(N=Nc2c(O)c(C(=O)O)cc3ccccc23)cc1	28µM*	71%	40µM*	50µM*	25µM*	56µM*
Clc1ccc2c(c1)-c1nnc(Br)n1-c1ccccc1S2	-4%	5%	10µM*	3%	?	-9%
COc1ccccc1C(=O)c1c(N)c(-c2nc(-c3ccccc3)cs2)c2ccccn12	0%	-1%	-6%[59 µM]	33%	.	-11%
O=C(COc1ccc(S(=O)(=O)NCc2ccccc2)cc1Cl)NCc1ccccn1	-38%	2%	45µM*	-4%	.	-13%
COc1ccc(C(=O)/C(=C\c2ccco2)N2C=CC=CC2=C(C#N)C#N)cc1	-13%	-12%	11%[2.33 µM]	8%	-4%	-34%
O=C(Nc1nc(-c2ccc(Cl)s2)cs1)c1cccs1	-5%	19%	50µM*	-7%	-6%	-28%
COc1ccc(NC(=O)CSc2nc(O)cc(=O)[nH]2)c(OC)c1	-29%	9%	31%[12.7 µM]	17%	.	-14%[11.4 µM]
Clc1cccc(/C(Cc2nc3ccccc3[nH]2)=N\Nc2ccccc2)c1	-36%	12%	6.3µM*	0%	-18%	?
COc1ccc(CNc2nc(-c3ccco3)nn2C(=O)c2ccccc2C)cc1	-11%	-2%	?	-5%	.	-20%
CC(C)(C)NC(=O)C(=O)NNC(=O)c1cccc(F)c1	?	4%	9%	2%	.	10µM*
O=C(CCCN1C(=O)/C(=C/c2cccs2)SC1=S)Nc1cccc(O)c1	?	12%	28µM*	?	.	40µM*
COc1ccccc1NS(=O)(=O)c1cc(NC(=O)C(C)NC(N)=O)ccc1N1CCCC1 (stereo unspecified)	-3%	18%	?	-10%	9%	-13%
CCn1c(=O)n(CC)c2cc(N3CCCC3)c(NC(=O)c3ccccc3OC)cc21	45µM*	16%	35µM*	?	.	?
COc1ccc(OC)c(C(O)c2coc3ccc(O)c(CN4CCOCC4)c23)c1 (stereo unspecified)	-23%	5%	8%[59 µM]	5%	-3%	89µM*
Cc1cc2c(n1-c1ccc(Cl)cc1)CC(C)(C)CC2=O	?	-3%	-9%[12.7 µM]	-7%	.	?
COc1cccc(-c2nc(NC3CCNCC3)c3ccccc3n2)c1	.	.	14%[0.501 µM]	.	.	.
Cc1c(Cc2ccccc2)sc(NC(=O)/C=C/c2cccc3ccccc23)c1C(N)=O	-11%	?	20µM*	-3%	8%	40µM*
